In all, about 48,000 compounds went through this assay and about 13,000 (27%) showed an effect of 50% or more. The list shows a part of the results.
test system: Wolbachia pipientis; assay: Anti-Wolbachia Cell-Based Screen; assay type: functional; set-up: scale not given: in the data most compounds retested in dose-response had high values; details: 5 µM

First: Cc1nn(CC(=O)N2CCN(c3ncccn3)CC2)c(C)c1Cl
Second: Cc1ncsc1CCn1ccnc1-c1cc2n(n1)CCCNC2
The “Percent Effect” value of the first is higher: 17.26% for the first, -9.491% for the second.

Going from `Cc1ccc(N(C)[C@@H]2CC[C@@H]3CN(C(=O)C4CCOCC4)C[C@@H]32)nn1` to `Cc1ccc(N(C)[C@@H]2CC[C@@H]3CN(C(=O)CC4CCOCC4)C[C@@H]32)nn1`, the “Percent Effect” value falls from 186.8% to 152.8%.

Compared with `Cc1ccc(N2C[C@H](C(=O)NCC3CC3)[C@@H]3CCO[C@@H]3C2)nn1.O=C(O)C(F)(F)F`, `CN(Cc1cccs1)C1CCC[C@@H]2CN(C(N)=O)C[C@H]12.O=C(O)C(F)(F)F` (some centres undefined) is higher in “Percent Effect” value: 0.6774% for the first, 5.173% for the second.

First: Cc1ccc(N(C)[C@@H]2CC[C@@H]3CN(C(=O)Cc4cccs4)C[C@@H]32)nn1
Second: Cc1ccc(N(C)C2CCN(C(=O)CCc3ccco3)CC2)nn1
The “Percent Effect” value of the first is higher: 112.9% for the first, -5.46% for the second.

Going from `Cc1ccc(N2CCC3(CCN(C(=O)C4CCOC4)CC3)CC2)nn1` (centres undefined) to `CCCN1CCC(N2CCN(c3cccc(C)n3)CC2)CC1`, the “Percent Effect” value rises from -12.92% to 3.962%.

First: CN(Cc1cccs1)C1CCC[C@@H]2CN(C(=O)c3cccn3C)C[C@H]12 (some centres undefined)
Second: O=C(Cc1cccs1)NCc1ccnc(OC2CCOCC2)c1
The “Percent Effect” value of the first is higher: 17.98% for the first, -13.9% for the second.

First: CCN(CCn1cccn1)Cc1nc(-c2cccs2)oc1C
Second: FC(F)(F)Cn1ccnc1CNCCn1cccn1
The “Percent Effect” value of the first is higher: 6.026% for the first, -10.84% for the second.

Going from `N#Cc1cccc(CN2CCn3cc(CNC(=O)C4CCC4)nc3C2)c1` to `c1ccc(Cc2noc(CN3CCCCC3C3OCCO3)n2)cc1` (centres undefined), the “Percent Effect” value rises from -7.661% to -5.666%.

Going from `COC(=O)NCC(=O)NC(c1ccc(Cl)cc1)C(F)(F)F` (centres undefined) to `O=C(CNc1ccc(F)cc1OCC(F)(F)F)NCc1ccco1`, the “Percent Effect” value falls from -6.665% to -21.13%.

First: COc1ccc(S(=O)(=O)N2CCC[C@@H]3CN(C(=O)C4CC4)C[C@@H]32)cc1F
Second: COc1ccc(S(=O)(=O)N2CCC[C@@H]3CN(C(=O)C4CC4)C[C@@H]32)cc1
The “Percent Effect” value of the first is higher: 83.03% for the first, 61.28% for the second.

First: COc1ccc(C(=O)N2CCCC(C)C2)cc1F (centres undefined)
Second: COc1ccc(C(=O)N2CCCC(CNS(C)(=O)=O)C2)cc1F (centres undefined)
The “Percent Effect” value of the first is higher: 8.733% for the first, 1.055% for the second.

Compared with `COC[C@@H]1CC[C@H]2[C@H](CCN2S(=O)(=O)c2ccc(OC)cc2)O1`, `CCN1C(=O)C[C@@H]2[C@@H]1CCN2S(=O)(=O)c1ccc(OC)cc1` is higher in “Percent Effect” value: -8.82% for the first, 1.644% for the second.

First: O=C(NCc1cc[nH]n1)NCC(O)c1ccc(F)cc1F (centres undefined)
Second: CC(C)(Oc1ccc(F)cc1)C(=O)NCc1ccco1
The “Percent Effect” value of the first is higher: 2.33% for the first, -9.094% for the second.

First: CCN(CC)C(=O)[C@@H]1C[C@H](NC(=O)c2ccn(C(C)(C)C)c2)CN1C
Second: CN(CC(=O)NC(C)(C)C)C(=O)c1cccn1CCc1ccccc1
The “Percent Effect” value of the first is lower: -2.667% for the first, 4.312% for the second.

Going from `O=C1CCCc2occ(C(=O)N3CCCC(O)(CO)C3)c21` (centres undefined) to `CNS(=O)(=O)CC(=O)N1CC2(CCCC2)c2c(F)cccc21`, the “Percent Effect” value falls from -7.191% to -10.56%.

Going from `CO[C@H]1COCCN(C(=O)c2ccno2)C1` to `O=C(Nc1ccnc(OC2CCOC2)c1)c1cccs1` (centres undefined), the “Percent Effect” value rises from -14.2% to -9.418%.

Compared with `COc1ccc(CNC(=O)CNc2ccccc2OC)cc1`, `O=C(CNc1ccc(OC2CCOC2)cc1)NCc1ccc(F)cc1` (centres undefined) is higher in “Percent Effect” value: -12.04% for the first, 77.11% for the second.

Compared with `Cc1ccccc1CNC(=O)CNc1ccc(OC2CCOC2)cc1` (centres undefined), `O=C(CNc1ccc(OC2CCOC2)cc1)NCc1cccs1` (centres undefined) is lower in “Percent Effect” value: 97.09% for the first, 90.04% for the second.

Going from `Cc1ccc(NCc2cccc3cn[nH]c23)cc1OC1CCOC1` (centres undefined) to `O=C(CNc1ccc(OC2CCOC2)cc1)NCc1ccco1` (centres undefined), the “Percent Effect” value rises from 0.01014% to 104.1%.

Compared with `O=C(CNc1cc2c(cc1Cl)OCCCO2)NCc1ccc(F)cc1`, `O=C(CNc1ccc(OCC2CCOCC2)cc1)NCc1ccco1` is higher in “Percent Effect” value: 5.92% for the first, 93.4% for the second.

Going from `Cc1ccccc1C(=O)Nc1ccc(OC2CCN(C)CC2)cc1` to `O=C(CCc1cccnc1)Nc1ccc(OCC2CCOCC2)cc1`, the “Percent Effect” value falls from -1.73% to -6.342%.

Going from `CC(C)(C)Oc1ccc(NCC(=O)NCc2ccco2)cc1` to `O=C(CNc1cccc(CC(F)(F)F)c1)NCc1ccco1`, the “Percent Effect” value falls from 90.6% to 5.703%.

Going from `Cc1occc1C(=O)N1CCC(C(O)c2ccc(F)cc2)CC1` (centres undefined) to `Cc1ccc(CN2CCN(c3ncccc3C(N)=O)CC2CCO)cc1` (centres undefined), the “Percent Effect” value rises from -2.674% to 0.06546%.

Going from `Cc1ccc(C)c(CC(=O)Nc2cnccc2SCCCO)c1` to `Cc1ccc(N2N=C(C(=O)O)S(=O)(=O)c3cccnc32)cc1`, the “Percent Effect” value rises from 3.451% to 88.09%.

Compared with `CC(C)C[C@@H]1N[C@H](C(=O)NCC2CC2)Cc2c[nH]c3cccc1c23`, `CCc1c(C(=O)NCC2CCS(=O)(=O)C2)cnn1-c1ccc(C)cc1` (centres undefined) is lower in “Percent Effect” value: 1.644% for the first, 0.07541% for the second.

Compared with `COCC1c2nnn(CC3CC3)c2CCN1C(=O)c1sccc1C` (centres undefined), `Cc1ccc(-n2nnc(C(=O)NCC3CCCCC3)n2)cc1` is lower in “Percent Effect” value: 4.054% for the first, 3.646% for the second.

First: Cc1nnc(N2CCC(CNC(=O)OC(C)(C)C)CC2)c(C#N)c1C
Second: Cc1ccc(N2N=C(C(=O)NCC3CC3)S(=O)(=O)c3cccnc32)cc1
The “Percent Effect” value of the first is lower: -3.272% for the first, 113.2% for the second.

Going from `Cl.Cl.O[C@@H]1C[C@@](CNCC2CCCC2)(COc2cccnc2)C[C@@H]1O` to `O=C(CCc1ccncc1)Nc1ccc(OCC2CCOCC2)cc1`, the “Percent Effect” value rises from -14.64% to 5.919%.

Compared with `O=C(CNc1cccc(S(=O)(=O)C(F)F)c1)NCc1ccco1`, `CN(Cc1nccn1CC(F)(F)F)C(=O)c1cccc(N(C)C)c1` is higher in “Percent Effect” value: 4.728% for the first, 107.5% for the second.

Compared with `CCN1CCN(C(=O)CCC2CCN(C(C)CCC(=O)OC)CC2)CC1` (centres undefined), `CCS(=O)(=O)N1CCC(NCC2CNc3cc(C)nn3C2)CC1` (centres undefined) is lower in “Percent Effect” value: -3.151% for the first, -5.639% for the second.

Going from `Cc1nccn1-c1ccc(N2CCC(NC(C)C(C)C)CC2)cc1` (centres undefined) to `CC(O)C1CCN(Cc2nccn2CC(F)(F)F)CC1` (centres undefined), the “Percent Effect” value falls from 16.28% to -9.918%.

First: CN(C)c1cc(C(=O)NC2(c3cccc(F)c3)CCOCC2)ccn1
Second: CC(=O)Nc1ccc2c(c1)C1(CCOCC1)C(=O)N2c1ccsc1
The “Percent Effect” value of the first is lower: -10.5% for the first, 7.168% for the second.

Going from `Cc1cccc(CN2C[C@@H]3CN(C(=O)c4conc4C)C[C@@H]3C2=O)c1` to `Cc1cc(CN2C[C@H]3CC[C@@H]2CN(Cc2c(C)noc2C)C3)ccc1F`, the “Percent Effect” value falls from 2.313% to -0.5585%.

First: c1cncc(N2CCOC3(CCCN(c4nncs4)C3)C2)c1 (centres undefined)
Second: Cc1nc2c(c(N3CC=CC3)n1)CCN(c1ncccc1C(N)=O)CC2
The “Percent Effect” value of the first is lower: -20.57% for the first, -4.106% for the second.

First: O=C(C1=NN(Cc2ccccc2)c2ccccc2S1(=O)=O)N1CCCC1
Second: CN1N=C(C(=O)N2CCCCC2)S(=O)(=O)c2ccccc21
The “Percent Effect” value of the first is higher: 25.7% for the first, 9.429% for the second.

Compared with `Cc1ccc(N2N=C(C(N)=O)S(=O)(=O)c3cccnc32)cc1`, `CCn1c(CN(C)C(=O)c2ccc(O)nc2)nc2ccccc21` is lower in “Percent Effect” value: 70.93% for the first, -29.68% for the second.

First: C[C@H](NC(=O)C1(N(C)Cc2ccccc2)Cc2ccccc2C1)C(N)=O
Second: CN(Cc1ccc2c(c1)OCO2)C(=O)c1ccc(=O)n(C)c1
The “Percent Effect” value of the first is lower: -2.365% for the first, -0.4136% for the second.

Going from `CC(=O)c1c(F)cccc1NC1CCN(S(=O)(=O)C2CC2)CC1` to `COC(=O)c1ccc(NC(=O)CN2CCCCC2C2OCCO2)cc1` (centres undefined), the “Percent Effect” value falls from 15.22% to -2.306%.

Going from `Cc1ccc(C(=O)N(C)Cc2cc(Br)cs2)cn1` to `Cc1ccc(C(=O)N(C)Cc2nccn2CC(F)(F)F)cn1`, the “Percent Effect” value rises from 108.4% to 108.9%.

First: CN(Cc1ccc2c(c1)OCO2)C(=O)c1ccn(C)c(=O)c1
Second: CN(Cc1nccn1CC(F)(F)F)C(=O)c1ccc2c(c1)OCO2
The “Percent Effect” value of the first is lower: 11.43% for the first, 110.7% for the second.

Going from `Cc1cc(CN(C)C(=O)c2ccc(C(F)(F)F)nc2)no1` to `COc1cc(C(=O)N(C)Cc2nccn2CC(F)(F)F)ccc1C`, the “Percent Effect” value rises from 4.429% to 111.1%.

Compared with `Cc1cnn(CCNCc2nccn2CC(F)(F)F)c1`, `CCOc1ccc(C(=O)N(C)Cc2nccn2CC(F)(F)F)cc1` is higher in “Percent Effect” value: -5.156% for the first, 117.2% for the second.

First: CN(Cc1nccn1C)C(=O)c1cccc(CCC(C)(C)O)c1
Second: Cc1nn(C)c(C)c1CN(C)C(=O)c1cccc(CCC(C)(C)O)c1
The “Percent Effect” value of the first is higher: -1.939% for the first, -10.94% for the second.

First: CN(Cc1cc(Br)cn1C)C(=O)c1cccnc1
Second: COCc1cccc(C(=O)N(C)Cc2ncc(C)c(OC)c2C)c1
The “Percent Effect” value of the first is lower: -11.61% for the first, 6.137% for the second.

Compared with `CCc1nnsc1C(=O)NCc1c(C)nn(CCOC)c1C`, `COc1cc(C)c(C(C)NC(=O)Nc2nnc(C)s2)cc1OC` (centres undefined) is lower in “Percent Effect” value: 22.53% for the first, -2.297% for the second.

First: Cc1ccc(C2CCCCCN2CCNS(C)(=O)=O)o1 (centres undefined)
Second: CC1CN(Cc2ccccc2)CCCN1CCNS(C)(=O)=O (centres undefined)
The “Percent Effect” value of the first is lower: -18.53% for the first, 2.156% for the second.

Compared with `O=C(CN1C(=O)CCCc2sccc21)NC1CCc2nccn2C1` (centres undefined), `COc1ccc(NC(=O)CN2CCCCC2C2OCCO2)cc1` (centres undefined) is higher in “Percent Effect” value: -8.511% for the first, 17.05% for the second.

Going from `CN(C)CC1CCN(Cc2nccn2CC(F)(F)F)CC1` to `O=C(O)C(F)(F)F.O=C(O)C(F)(F)F.c1cncc(CN2CCOC(c3ncn4c(C5CC5)cccc34)C2)c1` (centres undefined), the “Percent Effect” value falls from 2.033% to -19.22%.

First: CO[C@H]1CN(C)S(=O)(=O)[C@@]12CCN(Cc1ccccc1)C2
Second: CO[C@@H]1CN(C)S(=O)(=O)[C@@]12CCN(Cc1ccccc1)C2
The “Percent Effect” value of the first is lower: 109.7% for the first, 116.7% for the second.

Compared with `CC1CN(Cc2ccccc2)CCCN1CCS(C)(=O)=O` (centres undefined), `C1CCN(CCN2CCCCC2C2OCCO2)CC1` (centres undefined) is higher in “Percent Effect” value: -9.711% for the first, 105.6% for the second.

First: COc1ccc(OCC(C)NS(C)(=O)=O)cc1 (centres undefined)
Second: CCCOc1cc(C)c2c(c1C)C[C@H]([C@H](C)C(=O)O)CC2
The “Percent Effect” value of the first is higher: -2.499% for the first, -9.304% for the second.

Going from `C1CC(CN2CCCCC2C2OCCO2)C1` (centres undefined) to `OCCN1CCCCC1C1OCCO1` (centres undefined), the “Percent Effect” value rises from 19.65% to 89.19%.
